# Data: PubChem BioAssay AID1030 (National Center for Advancing Translational Sciences (NCATS), 2008)
# About 16,000 (7.3%) of roughly 220,000 compounds were called active. Inconclusive results (about 25%) are left out. This is one part of a sample in which actives are shown more often than they occur. A number with no mark means an inactive call. Calls come from the whole dose curve; as a rule, active = well fitted inhibition curve with a large enough effect (not every such curve was filed as active); inconclusive = small, poorly fitted or top-dose-only effect, or another doubt; inactive = no such curve, though single readings can be large or run the other way.
# Target: Aldehyde dehydrogenase 1A1 (Homo sapiens) (UniProt P00352)
# Experiment: qHTS Assay for Inhibitors of Aldehyde Dehydrogenase 1 (ALDH1A1);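 for activity, negative = inhibition: plate controls were no enzyme wells and a reference inhibitor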
# Conditions: Purified ALDH1A1, NADH fluorescence, propionaldehyde substrate; series mostly up to 75.3 µM; activity, negative = inhibition: at the top concentration
# Potency is the fitted concentration of half-maximal effect.
# Aldehyde dehydrogenase 1A1 (Homo sapiens), sequence (P00352 whole entry, looked up): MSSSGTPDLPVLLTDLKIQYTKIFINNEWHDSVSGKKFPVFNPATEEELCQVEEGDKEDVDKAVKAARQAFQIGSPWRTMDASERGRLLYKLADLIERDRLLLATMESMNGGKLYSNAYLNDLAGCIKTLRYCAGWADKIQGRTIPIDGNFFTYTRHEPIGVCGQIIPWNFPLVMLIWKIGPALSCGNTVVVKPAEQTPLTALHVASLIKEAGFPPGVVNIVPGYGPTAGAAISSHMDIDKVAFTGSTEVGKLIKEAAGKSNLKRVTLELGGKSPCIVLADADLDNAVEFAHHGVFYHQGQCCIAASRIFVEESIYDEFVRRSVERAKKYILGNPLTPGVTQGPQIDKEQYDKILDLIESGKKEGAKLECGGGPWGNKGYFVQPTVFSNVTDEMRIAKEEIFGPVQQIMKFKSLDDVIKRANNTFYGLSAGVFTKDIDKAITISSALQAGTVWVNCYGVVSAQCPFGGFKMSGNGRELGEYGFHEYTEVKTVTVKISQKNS
Compound,"activity, negative = inhibition",Potency
Cc1cc(N2CCN(C)CC2)nc2ccc(NC(=S)N3CCOCC3)cc12,0.325%,
O=C(Nc1ccccc1)c1cc2ccccc2[nH]1,7.57%,
O=S1(=O)CCN2C(=N1)SC1=C2CCN(Cc2ccccc2)C1,13.5%,
CCOC(=O)C1=NO[C@@]2(C=C(Br)C(=O)[C@H]3O[C@H]32)C1,-3.87%,
CC1(C)OC(=O)C(=CNC(CO)C(=O)O)C(=O)O1 (centres undefined),6.92%,
O=C(CSc1nc(-c2ccco2)cc(C(F)(F)F)n1)NCc1cccs1,-0.0855%,
Cc1ccc(S(=O)(=O)N(C)c2ccc(OCC(=O)NC3=NCCS3)cc2)cc1,-3.62%,
Cc1nn(C)cc1/C=C1\CCC/C(=C\c2cn(C)nc2C)C1=O,,28.2 µM (active)
Cc1cc2nc3c(=O)n(Cc4ccccc4)c(=O)[nH]c3nc2cc1N,,12.6 µM (active)
O=C(OCc1cc(Cl)ccc1OC(F)F)c1cccnc1,2.42%,
CC(=O)Nc1ccc(CN2CCN(Cc3ccc(F)c(F)c3)C(CCO)C2)cc1 (centres undefined),-9.5%,
CCOC(=O)N1CCN(Cc2nc(N)nc(Nc3ccc(C)cc3)n2)CC1,-7.53%,
Cc1cc(C)c2nc(SCC(=O)N(C)C3CCS(=O)(=O)C3)cc(C)c2c1 (centres undefined),-4.71%,
CCCOc1ccc(C2c3c(oc4cc(C)c(C)cc4c3=O)C(=O)N2CCCN2CCOCC2)cc1 (centres undefined),,3.98 µM (active)
COc1ccc(C(=O)Nc2c(Cl)cc(Cl)cc2C(=O)N2CCC(C)CC2)cc1,5.74%,
COc1ccc(C2=NN(c3nc4ccccc4s3)C(=O)C2)cc1,4.17%,
O=C1CCC[C@@H]2CC(N3CCCCC3)C[C@@H]3CCN1[C@H]23 (some centres undefined),3.52% [at 120 µM],
O=[N+]([O-])c1ccc(NCCCN2CCOCC2)c(Cl)c1,20.4%,
CCN(CCn1cccn1)Cc1nc(-c2ccc(C(=O)OC)cc2)no1,5.91%,
O=C1CC(Sc2ncn[nH]2)C(=O)N1c1ccccc1 (centres undefined),,1.12 µM (active)
CCCCCCCCCCOC(=O)C[N+](C)(C)CC1CCCCC1O (centres undefined),4.34%,
CCN(CC)c1ccc2c(Nc3ccccc3)c(C=O)c(=O)oc2c1,,1.58 µM (active)
Cc1noc(C)c1S(=O)(=O)Nc1cc(C(F)(F)F)ccc1N1CCOCC1,8.81%,
COc1ccc(CCn2ccc(O)c(Cc3ccc(Cl)cc3Cl)c2=O)cc1OC,1.64%,
Cc1cnc(C(=O)OCC(=O)NCCCc2ccccc2)cn1,-3.78%,

Compound,"activity, negative = inhibition",Potency
O=C(Nc1ccc2c(c1)CCC2)c1ccc(Br)s1,-8.83%,
COc1cccc(-n2c(Cc3cc(=O)[nH]c(=O)[nH]3)nnc2SCC(=O)Nc2ccccc2)c1,-2.15%,
CC(=O)N1CCc2cc(S(=O)(=O)Nc3ccccc3N3CCN(C)CC3)ccc21,7.2%,
COc1ccc(-n2c(C)nc3c(cnn3-c3ccccc3)c2=O)cc1,-5.74%,
Cc1cccc(C(=O)OC(C)CN2CCN(C)CC2)c1 (centres undefined),3.82%,
O=C(O)c1ccccc1-c1ccccc1C(=O)Nc1nccs1,-6.84%,
COc1ccc(C2CC(c3cccs3)=NN2C(=O)CSc2nnc(N)s2)cc1OC (centres undefined),0.616%,
CNC(=O)c1[nH]cnc1C(=O)N[C@@H](CC(C)C)C(=O)OCc1ccccc1,4.76%,
CC(C)OCCCNC(=S)N1CCC(C(=O)c2ccc3c(c2)OCCO3)CC1,-11.4%,
O=C(Nc1nc(-c2ccncc2)cs1)C1COc2ccccc2O1 (centres undefined),,3.55 µM (active)
CC1CCCCC1NC(=O)C1CCCN1S(=O)(=O)c1cccc2nsnc12 (centres undefined),0.711%,
O=C(CCCN1C(=O)C2C3C=CC(C3)C2C1=O)N1CCN(c2ccccc2)CC1 (centres undefined),,12.6 µM (active)
O=C(Nc1ccc(Cl)cc1)/C(=C1\CCCN1)[N+](=O)[O-],7.93%,
C/C(=N\NC(=O)COc1c(C)cccc1C)c1cccs1,-2.33%,
O=C(NCCNc1ccc([N+](=O)[O-])cc1)c1cccc2c(Br)cccc12,10.5%,
Cc1ccnc(NC(=O)Cn2ccc([N+](=O)[O-])n2)c1,11.9%,
COc1ccc(C(=O)NC(=O)CSc2nnc(-c3ccco3)n2-c2ccccc2)cc1,,31.6 µM (active)
CCOCC(=O)Nc1cc(OC)c(Cl)cc1OC,-7.89%,
CCOC(=O)c1ccc(NC(=O)c2cc(=O)[nH]c3ccccc23)cc1,-6.06%,
COc1ccc(NC(=O)CSc2ncnc3[nH]ncc23)cc1,,11.2 µM (active)
C[C@H]1Cc2c(-c3ccccc3)nc3c(c2CO1)CN(S(=O)(=O)c1ccc(Cl)c2nonc12)CC3,-9.79% [at 13.5 µM],
CCc1cc(C(=O)c2ccc(OC)cc2)c(NC(=O)CN2CCN(C)CC2)s1,1.85%,
O=C(O)CCC(=O)N(Cc1cccs1)Cc1cccs1,-4.78%,
C=CC1=C2C=C(C3CC3)N(C(CO)CO)C=C2C(=O)C(C)(OC(=O)c2ccco2)C1=O (centres undefined),-4.41% [at 13.5 µM],
Cc1nn(CC(=O)N/N=C/c2ccc(F)cc2)c(C)c1[N+](=O)[O-],8.02%,

Compound,"activity, negative = inhibition",Potency
CC(O)[C@@H](N)C(=O)O (some centres undefined),16.9%,
C/[N+]([O-])=C\c1ccc([N+](=O)[O-])o1,3.25%,
CCSC1=NCCN1C(=O)c1ccc(S(=O)(=O)N(CC)CC)cc1,-7.18%,
Cc1ccc(CCNC(=O)C2CCN(S(=O)(=O)N3CCCC3)CC2)cc1,,12.6 µM (active)
CN(C)S(=O)(=O)c1cc(NC(=O)CN2C(=O)NC3(CCCc4ccccc43)C2=O)ccc1Cl (centres undefined),,12.6 µM (active)
C=CCN(c1ccccc1C(=O)NCC(=O)OCC)S(=O)(=O)c1ccc(C)cc1,3.56%,
Cc1n[nH]c(=O)n1-c1ccc(C(C)C)cc1,9.21%,
Cc1ccnc(SCCn2c(Br)nc3c2c(=O)[nH]c(=O)n3C)n1,4.65%,
Cc1cc(=O)[nH]c(SCC(=O)N2c3ccccc3CC2C)n1 (centres undefined),10.4%,
CCCCC(=O)Nc1ccc2c(c1)OCCO2,-9.91%,
CCOC(=O)c1c(CN(C)C)n(-c2ccccc2)c2cc(Br)c(O)cc12,-4.14%,
CC(C)n1c(-c2ccncc2)n[nH]c1=S,-10.3%,
COc1ccc(S(=O)(=O)N2CCC(C(=O)OCC(=O)c3ccccc3)CC2)cc1[N+](=O)[O-],-0.868%,
C=Cn1c(C(=O)O)ccc1-c1ccc(OC)cc1,-0.558%,
Cc1ccc(NC(=O)N2CCC(C(=O)NCc3ccc(F)cc3)CC2)cc1,-4.87%,
CN1CCN(S(=O)(=O)c2cccc(C(=O)N3CCc4ccccc43)c2)CC1,-2.83%,
CCN(CCn1cccn1)C(=O)CC1C(=O)NCCN1Cc1cccc(OC)c1OC (centres undefined),0.331%,
Cc1ccc(Oc2ccc(N)cc2)cc1,,17.8 µM (active)
COc1ccc(C(=O)Nc2ccc3c(c2)OCO3)cc1OC,5.14%,
CC1CCN(C(=O)c2ccc(S(=O)(=O)Cc3cc(F)ccc3F)c([N+](=O)[O-])c2)CC1,,7.08 µM (active)
c1ccc(-c2cc(N3CCCCC3)c3ccccc3n2)cc1,-14.9%,
CCOC(=O)CSc1nc2c(c(=O)n(C)c(=O)n2C)n1Cc1ccccc1F,,39.8 µM (active)
CN(Cc1cccs1)C(=O)Cc1c[nH]c2ccccc12,3.39%,
COc1cccc(NC(=O)NCc2ccc(F)cc2)c1,5.85%,
Cc1ccccc1NC(=O)NC1(C(=O)N2CCCC2)CCCCC1,9.14%,

Compound,"activity, negative = inhibition",Potency
CCN(C(=O)COC(=O)c1c(NC(C)=O)sc(C)c1C)C1CCS(=O)(=O)C1 (centres undefined),-13.5%,
COc1ccccc1CNC(=O)COc1ccc(C)nc1[N+](=O)[O-],8.34%,
O=C(NCc1nnc(SCC(=O)N2CCCc3ccccc32)o1)c1ccccc1F,,28.2 µM (active)
CC1CCc2sc(C(=O)N/N=C/C3CCCCC3)cc2C1 (centres undefined),,11.2 µM (active)
Cc1ccc(C(=O)NC(=S)Nc2ccccc2C)cc1,-1.81%,
O=C(CCc1ccccc1)Nc1ncc([N+](=O)[O-])s1,4.4%,
O=C(Oc1ccccc1)Oc1ccc2c(c1)oc(=O)c1ccccc12,,17.8 µM (active)
Cc1cccc(NC(=S)NC23CN4CN(CN(C4)C2)C3)c1,4.51%,
Cn1cnnc1SCC(=O)Nc1ccc(N2CCOCC2)cc1,-10.1%,
CCN(CC)S(=O)(=O)c1ccc(N(C)Cc2cccc(OC)c2OC)nc1,-13%,
O=C(CSc1nc2ccc(Nc3nc(N4CCOCC4)nc(N4CCOCC4)n3)cc2s1)NCc1ccco1,-6.31%,
O=C(NCc1ccc2c(c1)OCO2)c1ccc(Cl)s1,11.5%,
COc1ccc(N2C(=O)CC(Sc3n[nH]c(-c4ccc(C)cc4)n3)C2=O)cc1 (centres undefined),,0.794 µM (active)
CCC1=C/C(=C\c2ccc3c(c2)OCO3)C(=O)S1,,28.2 µM (active)
O=C(COC(=O)CCCNC(=O)c1ccc(Cl)cc1)Nc1cc(Cl)ccc1Cl,11.4%,
CCOc1ccc(/C=N/NC(N)=S)cc1,6.14%,
O=C(NCc1ccncc1)C(=O)NCc1ccco1,-1.71%,
CCC1CCCCN1CCNS(=O)(=O)c1ccc2c(c1)CCN2C(C)=O (centres undefined),0.798%,
CC(C)C(O)C1CCN(Cc2nc(Cc3ccccc3Cl)no2)CC1 (centres undefined),-0.592%,
CCOC(=O)C1=C(CN2CCc3ccccc32)NC(=O)NC1c1ccc(Cl)cc1 (centres undefined),,25.1 µM (active)
Fc1ccc(NC(=S)N2CCc3[nH]c4ccccc4c3C2)cc1,10.1%,
Cc1cccc(N2C(=O)C3C(c4ccccc4)OC4(C(=O)c5ccccc5C4=O)C3C2=O)c1 (centres undefined),-1.19%,
O=C(Cn1nnc(-c2ccccc2)n1)NCc1ccc2c(c1)OCO2,0.62%,
O=C(NC1CCCCC1)C1c2ccccc2C(=O)N1Cc1ccco1 (centres undefined),-7.86%,
